ChEMBL document CHEMBL4513216, “Probing the Open Global Health Chemical Diversity Library for Multistage-Active Starting Points for Next-Generation Antimalarials” (ACS Infect Dis, 2020)
The campaign covered roughly 69,000 compounds. About 8,600 (12%) showed an effect of 50% or more. What follows is part of a selection rich in strong results, with near analogues and random picks from the rest.

System: Plasmodium berghei
Assay: Screen against P. berghei liver stage (PbLuc), transformed with Luciferase, at 10uM
Assay type: functional, HepG2
Conditions: tested at 10 uM

SMILES | INHIBITION [%]
Cc1ccc(C2(O)CCN(Cc3nc(C)n4ccccc34)CC2)nc1 | 26.1
Cc1ncc2c(n1)CCCC2NC(=O)c1ccccc1Cn1cncn1 (configuration not stated) | 64
COCCN1C(=O)[C@@H]2CC[C@H]1CN(c1nccc(C)n1)C2 | -39.2
O=C(Nc1ccccc1)C1CN(CC2CCOCC2)CC12CCOCC2 (configuration not stated) | -42.9
O=C1[C@H]2CN(c3ncccn3)C[C@H]2CN1CCN1CCCC1 | 19.5
Cc1cc(=O)n2nc(Oc3ccc(F)c(F)c3)sc2n1 | 42.5
COCCNC(=O)NCc1cc(-c2cccs2)n(C2CCCC2)n1 | 43.9
CCN(C(=O)c1ccc(-n2ncc(C#N)c2N)cc1)C1CCCC1 | 25.1
O=C(C1CN(CC2CCOCC2)CC12CCOCC2)N1CCOCC1 (configuration not stated) | 23.3
Cc1ccc(NC2COC3(CCN(Cc4ccn(C)n4)CC3)C2)nn1 (configuration not stated) | -4.99
CS(=O)(=O)Cc1ccc(C(=O)NCc2ccc(Cl)cc2Cl)cc1 | 29.4
CSc1[nH]nc(NC(=O)c2cccs2)c1C#N | 24.2
c1cncc(COCC2C[C@@H]3OCCN(Cc4cccnc4)[C@H]3C2)c1 (some centres not stated) | 23.6
CN1CCN(C(=O)c2cncc(CC3CCCN(C)C3)c2)CC1 (configuration not stated) | 37
Cc1cnn(CC2CCCCN2CC(=O)Nc2nc(C)cs2)c1 (configuration not stated) | 33.8
CCc1nc(CCNC(=O)Nc2ccc(C(=O)NC)cc2C)cs1 | 1.28
Cc1ccc(C(=O)N2CCC3(CCN3c3ncccn3)C2)cn1 (configuration not stated) | 78.9
Cc1ccc(C(=O)N2CCCn3nc(CCC(=O)O)cc3C2)cc1Cl | 52.5
O=C(NCC1CCCO1)c1cc(-c2cccnc2)c2cnccc2n1 (configuration not stated) | 31.3
NC(=O)c1ccc(OCC(=O)N2CCCC2c2ccc[nH]2)cc1 (configuration not stated) | 28.2
Cc1cc(C(=O)NCc2cccs2)nc(N2CCCC2)n1 | -2.28
C[C@@H](O)CNC(=O)c1nc(CC(=O)Nc2cccc(C(F)(F)F)c2)no1 | 29.9

SMILES | INHIBITION [%]
CCc1nccn1C1CCCN(C(=O)c2ccc(NC3CC3)nc2)C1 (configuration not stated) | -40.0335
Cc1ccccc1CSc1ncccc1C(=O)N(C)C | -13.2
CNS(=O)(=O)CC(=O)N(Cc1ccsc1)c1ccccc1 | -2.69
O=C(NCC1CC1)C1CN(c2ncccn2)Cc2ccnn2C1 (configuration not stated) | 31.2
COC1C[C@@H]2CN(C(=O)c3cccc4c3OCCO4)C[C@@H]2C1 (some centres not stated) | 40.625
O=C(C1CC=CC1)N1C[C@@H](OCc2cccnc2)[C@H]2OCCC[C@H]21 | 0.72
O=C(c1ccn(-c2ccccc2Cl)n1)N1CCCSCC1 | -15.3
CN(C)c1cnn(Cc2nc3ccccc3n2C)c(=O)c1 | 29.4
Cc1cnn(Cc2ccc(NC(=O)N3CCCCC3CO)cc2)c1 (configuration not stated) | -0.378
CC(C)(NS(C)(=O)=O)c1nc(-c2ccncc2)no1 | 22
O=C(CCc1ccncc1)N1CCc2cc(Cl)cc(Cl)c2C1 | 49.7
CCN1CCC(NC(=O)CN2CCc3c(nc(C4CC4)n3C)C2)CC1 | 24.8
Cc1nc(N2CCC(C(O)c3nccn3C)CC2)c2cccnc2n1 (configuration not stated) | -11.6
O=C(c1ccnnc1)N1C[C@@H]2CN(c3ncccn3)C[C@@H]2C1 | 21.7
Cc1c(Br)cccc1C(=O)NCCC1CCCNC1 (configuration not stated) | 28.6
COCCN1CCC2(CCN(CC3CC3)CC2)C1=O | 8.85
C=C(C)COc1cccc(CNC(CC)c2ccnn2C)c1 (configuration not stated) | 66.6
CCCOc1ccc(C(=O)Oc2cc(=O)n3cccc(C)c3n2)cc1 | 0.207
COC1COC2(CCN(C(=O)c3cnc(C)cn3)CC2)C1 (configuration not stated) | -21.7
O=C(C1CCC2(CCN(Cc3cccnc3)CC2)CO1)N1CCCC1 (configuration not stated) | 62
CC(C)c1nnc2n1CCN(C(=O)c1ccc3c(c1)CCC3)C2 | -12.2
CCN1CC2(CCC1=O)CCN(C(=O)c1ccc(Cl)cc1O)CC2 | 36.8

SMILES | INHIBITION [%]
c1cnnc(N2CCCC(NCc3ccc(-n4ccnc4)cc3)C2)c1 (configuration not stated) | 15.2
O=C1NC2(CCN(CCO)CC2)CC1c1ccccc1 (configuration not stated) | 21.6
NC(=O)CN(Cc1ncc(-c2ccc(Cl)cc2)o1)C1CCCC1 | -46.6
Cc1nc(CNC(=O)Nc2cc(F)ccc2OC(F)F)no1 | 5.91
Cc1nccc(N[C@H]2CN(C(=O)CCN3CCCC3=O)C[C@@H]2C(C)C)n1 | 55
CC(C)(C)c1csc(CN2CCN(S(=O)(=O)c3cccnc3)CC2)n1 | 29
Cc1nn(CCO)cc1CN1CCC(N2CCC(O)CC2)CC1 | 50.5
Cc1noc(C(C)N2CCN(c3ccc(C#N)cn3)CC2)n1 (configuration not stated) | -5.78
CN(C)C(=O)COc1ccccc1CN1CCCC2(C1)CN(C)C(=O)O2 (configuration not stated) | 57.5
CCOCCn1nc(C)cc1C(=O)N1CCC2(CC1)[C@H](O)C[C@@H]2OCC | 9.63
Cc1ccccc1CN1CCC2(COCc3cnc(N(C)C)nc32)C1 (configuration not stated) | 21.8
N#Cc1ccccc1CN1CCCC(c2nccn2CC2CC2)C1 (configuration not stated) | 33.4
CNC(=O)c1cc2c(nc1NCC(C)C)CCN(C)CC2 | 48.7
O=C(CC1CC1)NCc1cn2c(n1)CN(C(=O)c1cccnc1)CC2 | -5.69
COc1ccc(S(=O)(=O)NCc2cccnc2N(C)C)cc1 | 21.5
Oc1nnc(-c2ccccc2)c2sc(N3CCCCC3)nc12 | 57
CC(C)c1nc(C2CCCN2C(=O)c2nccnc2N)no1 (configuration not stated) | 61.1
CN(C)Cc1csc(-c2nccn2CCc2cccnc2)c1 | 59.1
COc1cccc(CNCc2c(C(C)C)nn(C)c2N(C)C)c1 | 12.22
O=C1CC2(CCCC2)CC(=O)N1Cc1nccs1 | 28.4
Cc1cc(C(=O)NCc2ccc(-c3n[nH]cc3C(=O)N(C)C)cc2)on1 | 39.35
CO[C@H]1CCN(Cc2c(C)noc2C)[C@@H]2CN(Cc3cccnc3)C[C@H]12 | 28.5

SMILES | INHIBITION [%]
COc1c(C)cnc(CSc2nnc(N)s2)c1C | 28.6
CC(=O)NC1CCCN(C(=O)NCc2ccc(-n3cccn3)cc2)C1 (configuration not stated) | 0.914
Cc1ccccc1CC(C)(C)NC(=O)COc1cccc(C(N)=O)c1 | 38
CCn1cc(CN2CCC(CCC(=O)Nc3ccccc3Cl)CC2)cn1 | 49.5
Cc1noc(C)c1CNC(=O)Nc1ccc(N2CCOC2=O)cc1 | 13.9
Cc1cc(CN(C)C(=O)C(c2ccccc2F)N(C)C)ccn1 (configuration not stated) | 30
Cn1ccc(C2CCCCN2C(=O)c2cccc(-n3cccn3)c2)n1 (configuration not stated) | 56.1
CC(C)=CCN1CCOC(Cn2cccn2)C1 (configuration not stated) | 19.5
CN(C)CCn1ccnc1C1CCCN(c2cc(N)ncn2)C1 (configuration not stated) | 28
CNC(=O)c1cccc(CN2CCN(c3ccncc3)CC2)c1 | 35.1
CN(C)c1nccc(NCc2cc(-c3cccs3)n[nH]2)n1 | 18.9
N#CCCCOc1cccnc1NC(=O)Cc1ccccc1F | 65.2
CCOCC1CN(CC2CC2)Cc2nn(C)cc21 (configuration not stated) | 52
CCOC(=O)N1CCN(C(=O)c2cc(-c3ccc(C)cc3)on2)CC1 | 23.4
CC(C)CC(NC(=O)CSc1ccc(F)c(Cl)c1)C(=O)O (configuration not stated) | 75.8
c1ccc(-n2nnnc2CNCc2ccc3c(c2)OCCO3)cc1 | 34.9
CC(C)n1c(=O)[nH]c2cn(-c3ccc(F)cc3)c(=O)n21 | 3.16
CCn1cc2c(n1)CN(S(=O)(=O)c1cccnc1)CC2COC (configuration not stated) | 8.85
Cc1nc(CN2CCCC(CCNS(C)(=O)=O)C2)c[nH]1 (configuration not stated) | -1.53
CC1COCCN1C(=O)c1cnccn1 (configuration not stated) | 53.5
Cc1n[nH]c2ncc(CNC3CCN(Cc4ccccn4)CC3)cc12 | -20.6
CC(C)OCc1cccc(CNc2cnn(C)c(=O)c2Cl)c1 | 85.2

SMILES | INHIBITION [%]
C[C@@H]1CN(C2CCN(c3ccccc3F)CC2)C[C@]1(C)O | 47.9
CN(C)Cc1ccc(C(=O)N2CCCC(n3cccn3)C2)cc1 (configuration not stated) | 61.9
Cc1cnn(CC2CCCCN2C(=O)CC(F)(F)F)c1 (configuration not stated) | 9.14
O=C(Cc1ccsc1)N1C[C@H]2CCC[C@@]2(COCc2ccccn2)C1 | 63.8
CN(CCc1ccccn1)c1cnn(C)c(=O)c1Br | -18.9
COc1ccc(Cl)cc1CC(=O)N1CCN(CCO)CC1 | 38.1
Cc1ccc(S(=O)(=O)NC(=O)CCc2ccccc2)cc1N(C)C | 12.589
CN(C)C(=O)CO[C@H]1CN(Cc2ccc(F)cc2)[C@@H]2CCCO[C@H]12 | 25.1
CS(=O)(=O)NCc1nnc2n1CCN(Cc1cccs1)C2 | 34.7
CCN(CC1CCCO1)S(=O)(=O)c1cc(NC(C)=O)ccc1C (configuration not stated) | 47.7
O=C(N1CCCC1)N1CCCC(c2nccn2Cc2ccncc2)C1 (configuration not stated) | -14.6
Cc1nc(CN2CCc3ncnc(-c4ccsc4)c3CC2)cs1 | 60.2
CC(=O)N(Cc1ncc(C)o1)C1CCN(Cc2sc(C)nc2C)C1 (configuration not stated) | -2.19
CCc1nnc(CN(C)c2nccc(N3CCCC(O)C3)n2)o1 (configuration not stated) | 42.1
COCCN1CCC2(CC1)CN(C(=O)Cc1cccnc1)CCO2 | 14.9
O=C(NCCO)NCC(c1ccccc1)N1CCc2sccc2C1 (configuration not stated) | 5.91
Cc1ccc(-c2ccc(CC3NCCN(C)C3=O)cc2)cc1 (configuration not stated) | 29.2
Cc1ccc2c(c1)Oc1ncccc1C(=O)N2 | 48.2
CCN(Cc1ccc2c(c1)OCCO2)C(=O)NCc1nncn1CC | 11.4
